Data: PubChem BioAssay AID720650 (Broad Institute, 2013)
The source made the active and inactive calls. The rule behind the calls is not given here.

Experiment: Biochemical counterscreen for C difficile toxins, absence of UDPG, inhibitor dose response (AID 720650)
Details: series mostly up to 19.5 µM; activity change, negative = inhibition: at the top concentration

For `Clc1ccc(-c2nc3ccc(Cl)cn3c2Cc2ccccc2)cc1`, which “activity change, negative = inhibition” value is on record?
Its value is -11.8% (inactive).

For `O=C(N/N=C/c1ccccn1)c1ccc([N+](=O)[O-])cc1Cl`, which “activity change, negative = inhibition” value is on record?
The value was -1.86% (inactive).

For `CN(C)c1ccc(/C=C/c2cccc[n+]2[O-])cc1`, which “activity change, negative = inhibition” value is on record?
The value was -21.1% (inactive).

Which AC50 does the source give for `COc1ccc(-c2ccc3c(c2)[C@@H]2[C@@H](CCN2C(=O)C2CC2)[C@H](CO)N3C)cc1` here?
Its AC50 is 14.8 µM (active).

Which “activity change, negative = inhibition” value does the source give for `CCn1c(C)nc2cc(C(=O)N/N=C/c3ccc(OC)c(O)c3)ccc21` here?
Its value is -12.3% (inactive).

For `Cn1ncc(Cl)c1C(=O)N/N=C/c1cccc(OC2CSC2)c1`, which AC50 is on record?
Its AC50 is > 39 µM (inactive).

With `Fc1cccc(NC(=S)NNc2c3ccccc3nc3ccccc23)c1` as the molecule, how does the “activity change, negative = inhibition” value read?
The value was -12.2% (inactive).

For `COc1ccccc1-n1c(CCC(=O)O)ccc1-c1ccccc1`, which “activity change, negative = inhibition” value is on record?
The value was -1.98% (inactive).

Which “activity change, negative = inhibition” value does the source give for `COc1ccc(-c2nc(N)ncc2-c2ccccc2OC)c(O)c1` here?
Its value is -17.4% (inactive).

With `CC(N)C(=O)NC(C(=O)N1CCCC1C(=O)NC(c1ccccc1)c1ccccc1)C(C)C` (centres undefined) as the molecule, how does the “activity change, negative = inhibition” value read?
The value was -13.4% (inactive).

For `Nc1nc(Cl)cc(NCCc2ccc(O)cc2)n1`, which AC50 is on record?
The AC50 was 21.8 µM (active).

With `O=C(Nc1ccc2c(c1)OCCO2)c1cc2ccccc2o1` as the molecule, how does the AC50 read?
Its AC50 is > 39 µM (inactive).

For `CCCC(=O)Nc1sc2c(c1C(=O)Nc1ccccn1)CCCC2`, which “activity change, negative = inhibition” value is on record?
The value was 2.48% (inactive).

For `COc1ccc(C(=O)Nc2cc(Cl)ccc2C(=O)O)cc1`, which AC50 is on record?
The AC50 was 10.4 µM (active).

Which “activity change, negative = inhibition” value does the source give for `COc1ccc(Cl)cc1NC(=O)Cn1c(NCCO)nc2ccccc21` here?
The value was -8.47% (inactive).

With `Cc1cc(C(=O)N2CCN(Cc3ccccc3)CC2)ccc1[N+](=O)[O-]` as the molecule, how does the “activity change, negative = inhibition” value read?
The value was 6.71% (inactive).

With `CCCN1CCN(C(=O)C2CCN(S(=O)(=O)c3c(C)noc3/C=C/c3ccc(C)cc3)CC2)CC1` as the molecule, how does the “activity change, negative = inhibition” value read?
The value was -11.9% (inactive).

For `CNC(C(=O)c1ccccc1)C(OC)c1cccc([N+](=O)[O-])c1` (centres undefined), which “activity change, negative = inhibition” value is on record?
The value was -4.43% (inactive).

With `O=C(Nc1nnc(-c2ccco2)o1)C1CC1` as the molecule, how does the AC50 read?
Its AC50 is > 39 µM (inactive).

For `C[C@@H]1CN([C@@H](C)CO)C(=O)c2c(c3ccccc3n2C)-c2ccccc2CO[C@@H]1CN(C)C`, which “activity change, negative = inhibition” value is on record?
Its value is -5.57% [at 21 µM] (inactive).

For `O=[N+]([O-])c1c(Nc2ccccc2O)ccc2nonc12`, which AC50 is on record?
The AC50 was > 39 µM (inactive).

With `Cc1csc(N=Nc2ccc(N(C)C)cc2)[n+]1[O-]` as the molecule, how does the AC50 read?
The AC50 was > 39 µM (inactive).

Which “activity change, negative = inhibition” value does the source give for `COc1cc(-c2noc(C)c2C#CC2(O)CCCCC2)cc(OC)c1OC` here?
The value was -10.8% (inactive).

With `Cc1ccc(/C=C(\C#N)C(=O)Nc2ccccn2)o1` as the molecule, how does the “activity change, negative = inhibition” value read?
The value was -11.4% (inactive).

For `O=C(Nc1ccc(N2CCOCC2)c(Cl)c1)c1ccc(F)cc1`, which “activity change, negative = inhibition” value is on record?
The value was -13.4% (inactive).

With `Cc1ccc(NC(=O)OC(C)N2CCCCC2)cc1NC(=O)OC(C)N1CCCCC1` (centres undefined) as the molecule, how does the “activity change, negative = inhibition” value read?
Its value is 9.91% (inactive).

With `O=C(c1ccc2c(c1)N(Cc1ccccc1)C(=O)c1ccccc1S2)N1CCCC1` as the molecule, how does the AC50 read?
The AC50 was 16.2 µM (active).

Which “activity change, negative = inhibition” value does the source give for `Cc1ccc(CNCCCn2cnc(C(=O)Nc3ccc(C)c(C)c3)n2)o1` here?
The value was 3.86% (inactive).

Which “activity change, negative = inhibition” value does the source give for `CC1(C)O[C@@H]2[C@H](O1)[C@@H](COS(=O)(=O)O)O[C@H]2n1c(=S)[nH]c2c(=O)[nH]c(N)nc21` here?
The value was -22.6% (inactive).

Which AC50 does the source give for `O=C1CSC(=Nc2ccc(O)cc2)N1` here?
Its AC50 is 17.6 µM (active).

With `CCCNC(=O)Nc1ccc2c(c1)C(=O)N(C)[C@@H]1CC[C@H](CC(=O)NC3CCC3)O[C@H]1CO2` as the molecule, how does the “activity change, negative = inhibition” value read?
The value was -5.24% (inactive).

Which “activity change, negative = inhibition” value does the source give for `COc1ccccc1CNC(=O)CNC(=O)N1CC(=O)Nc2ccccc21` here?
The value was -6.27% (inactive).

Which “activity change, negative = inhibition” value does the source give for `CCCNC(=O)C1CCN(S(=O)(=O)c2c(C)noc2/C=C\c2ccc(OC)cc2)CC1` here?
Its value is -7.57% (inactive).

For `Cc1ccc(NS(=O)(=O)c2ccc(C)c(NC(=S)NCCN3CCOCC3)c2)c(C)c1`, which “activity change, negative = inhibition” value is on record?
Its value is -7.1% (inactive).

With `O=CN(c1ccccc1)c1ccc2ccccc2c1` as the molecule, how does the “activity change, negative = inhibition” value read?
Its value is 8.32% (inactive).

Which “activity change, negative = inhibition” value does the source give for `COc1cc(/C=C/C(=O)OCC(=O)NCc2ccco2)ccc1O` here?
The value was -18.6% (inactive).

With `CCC(=O)c1cn(CC(=O)Nc2cccc(C)c2C)c2ccccc12` as the molecule, how does the “activity change, negative = inhibition” value read?
Its value is -3.61% (inactive).

With `C[N+]1(CCCCSc2ccc(O)cc2)CCCCC1` as the molecule, how does the AC50 read?
The AC50 was > 39 µM (inactive).

With `O=[N+]([O-])c1ccc(S(=O)(=O)Nc2nc(-c3ccccc3)cs2)cc1` as the molecule, how does the “activity change, negative = inhibition” value read?
The value was -12.8% (inactive).
